Laboratory results published in PubChem BioAssay (NCI).
The panel holds about 83,000 compounds, 20% with a hit somewhere; the sample as a whole holds those more often.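 Assay: single dose, 48 h. Readout: percent growth (0 = no net growth; negative = cell death). Active: <10.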 Values without a mark were called inactive. The source made the active and inactive calls.

Tests used:
Assay in all cases: NCI-60 one-dose screen, 48 h (100 = growth as untreated, 0 = no growth, -100 = all killed)
Conditions in all cases: 10 µM unless noted
T-47D breast = test system: T-47D breast
BT-549 breast = test system: BT-549 breast
MDA-MB-435 melanoma = test system: MDA-MB-435 melanoma
SW-620 colon = test system: SW-620 colon
MCF7 breast = test system: MCF7 breast
HCT-116 colon = test system: HCT-116 colon
HCC-2998 colon = test system: HCC-2998 colon
KM12 colon = test system: KM12 colon

Structure (SMILES)	growth (T-47D breast)	growth (BT-549 breast)	growth (MDA-MB-435 melanoma)	growth (SW-620 colon)	growth (MCF7 breast)	growth (HCT-116 colon)	growth (HCC-2998 colon)	growth (KM12 colon)
O=C(COc1ccccc1)N1N=C(c2ccc(Cl)cc2)CC1c1c[nH]c2ccccc12 (stereo not drawn)	51.4%	71.3%	93.8%	54.5%	39.7%	68.5%	103%	74.1%
CS(=O)(=O)N(c1cc(-c2ccc3ncnc(Nc4cccc(Cl)c4)c3c2)cnc1Cl)S(C)(=O)=O	-2.25% (active)	-8.61% (active)	15.9%	20.4%	4.87% (active)	12.1%	23.9%	21.3%
COc1cccc(-c2nc3sccn3c2-c2ccnc(NCCCNS(=O)(=O)c3ccc(F)cc3)n2)c1	-8.19% (active)	29.6%	25.2%	58.4%	39.9%	19.9%	82.4%	22.1%
CCOc1ccc(/C=C/C=N/NC(N)=S)cc1	38.2%	57.4%	88.9%	87.2%	43.5%	70.1%	70.1%	84%
O=C(O)C(=Cc1c2ccccc2cc2ccccc12)C(=O)O	90.5%	105%	109%	105%	97.5%	97.7%	100%	109%
CC/C=C\C[C@H](O)C/C=C1/C(=O)C(Cl)=C[C@@H]1C/C=C\CCCC(=O)OC	-16.9% (active)	-85.5% (active)	-43.7% (active)	-55.3% (active)	-71.2% (active)	-83.7% (active)	-92.1% (active)	-81.5% (active)
COc1ccc(/C=C\c2cc(OC)c(OC)c(OC)c2)c(NS(=O)(=O)c2ccc(C(C)(C)C)cc2)c1O	72.2%	37.7%	-17% (active)	31.7%	10.1%	13.4%	19.5%	12.1%
CCCCCCC[C@@H](O)CC(=O)N[C@H](CCCCN)C(=O)N[C@H](Cc1c[nH]c2ccccc12)C(=O)NC(CCCCN)C(=O)N[C@H](CC(C)C)C(=O)N[C@H](Cc1ccccc1)C(=O)N[C@H](CCCCN)C(=O)N[C@H](CCCCN)C(=O)N[C@H](CC(C)C)C(=O)N1CCCC1C(=O)N[C@H](CCCCN)C(=O)N[C@H](Cc1ccccc1)C(=O)N[C@H](CC(C)C)C(=O)N[C@H](Cc1c[nH]cn1)C(=O)N[C@H](CC(C)C)C(=O)N[C@H](C)C(=O)N[C@H](CCCCN)C(=O)N[C@H](CCCCN)C(=O)N[C@H](Cc1ccccc1)C(=O)O (stereo partly drawn)	-39.9% (active)	-43% (active)	-38.7% (active)	-52.2% (active)	-23.8% (active)	-35.7% (active)	-49.2% (active)	-63% (active)
O=C1Nc2cc(Cl)ccc2Oc2cc(Oc3ccccc3)ccc21	48.5%	56.4%	-3.81% (active)	16.6%	29%	27.8%	60.6%	20%
O=[N+]([O-])c1cc(S(=O)(=O)OCC2CO2)ccc1Cl (stereo not drawn)	77.1%	91.3%	97.7%	41.2%	75.5%	54%	107%	82.6%
O=C(Nc1ccc(Cl)cc1)c1cc(-c2ccc(F)cc2)c2sc(=O)[nH]c2n1	3.75% (active)	-13.1% (active)	8.39% (active)	14.5%	4.61% (active)	3.3% (active)	22%	6.83% (active)
CNC(=O)c1cc(Oc2ccc3c(c2)sc2nc(-c4ccc(Cl)cc4)cn23)ccn1	79%	87.8%	97.7%	97.3%	72%	80.9%	90.1%	92.9%
CCC1CCc2nc3sc(C(=O)Nc4cccc(C)c4)c(N)c3cc2C1 (stereo not drawn)	96.9%	86.1%	-15.9% (active)	53.2%	18.7%	83.8%	100%	48.5%
Cc1ccc(Cn2c(-c3nonc3N)nc3ccccc32)cc1	74.6%	68.3%	-30.8% (active)	28.4%	55.5%	58.2%	75.1%	31.6%
COc1ccc(/C=C/c2nc(N3CCOCC3)c3nc(Cl)c(Cl)cc3n2)cc1OC	88.2%	99.9%	99.8%	109%	111%	89.3%	103%	93.9%
COc1cc(/C=C/C(=O)c2ccccc2O)ccc1OCCCOc1cc2c(cc1OC)C(=O)N1CCC[C@H]1C=N2	21.8%	-4.28% (active)	-28.9% (active)	5.6% (active)	-15.1% (active)	2.66% (active)	-16.7% (active)	-18.3% (active)

Structure (SMILES)	growth (T-47D breast)	growth (BT-549 breast)	growth (MDA-MB-435 melanoma)	growth (SW-620 colon)	growth (MCF7 breast)	growth (HCT-116 colon)	growth (HCC-2998 colon)	growth (KM12 colon)
O=C(OCCCCOC(=O)n1cnc2ccccc21)n1cnc2ccccc21	92.2%	104%	103%	106%	96.7%	102%	111%	104%
COC(=O)C(CC(=O)c1ccc(-c2ccccc2)cc1)c1ccccc1 (stereo not drawn)	51.9%	71.2%	5.69% (active)	26.9%	16.2%	23.5%	96.5%	55.6%
Cc1nc2scc(-c3ccccc3)n2c(=O)c1CCO	99.6%	116%	103%	101%	88.9%	101%	112%	103%
Nc1c(C(=O)Nc2ccccc2)sc2nc3c(cc12)CCC3	101%	81.7%	-1% (active)	53.1%	51.8%	66.6%	89.4%	52.8%
O=C(c1ccccc1)C(Cl)C(Cl)c1ccccc1 (stereo not drawn)	-1.59% (active)	96.5%	33.7%	-41.3% (active)	9.18% (active)	7.77% (active)	98.1%	81.3%
CC1Cc2c(N(C)C)ncnc2N(C)c2ccc(O)cc21 (stereo not drawn)	89.7%	88.8%	8.93% (active)	63.5%	73.9%	79.6%	88.8%	59.9%
CN(C)c1ncc(-c2ccc(C(F)(F)F)cc2)c(NC2CCCCCC2)n1	35.1%	90.3%	65.4%	58.1%	41.2%	44.1%	72.2%	54.4%
CN(C)C/C=C/C(=O)Nc1cc2c(Nc3ccc(F)c(Cl)c3F)ncnc2cc1OCCOC(F)F	-1.23% (active)	5.73% (active)	5.61% (active)	3.09% (active)	20%	2.2% (active)	41.1%	44.6%
COC1=CC(c2ccc[nH]2)=N/C1=C\c1[nH]c(C)c(C(=O)CCCCC(=O)NCc2ccccc2)c1C	50.5%	21.5%	-20% (active)	-96.7% (active)	-100% (active)	-83.1% (active)	57.8%	-25.2% (active)
NC(=O)c1ccc2c(c1)OCO2	111%	110%	100%	98%	95.6%	101%	100%	103%
CC(=O)OC[Si](C)(C)c1ccccc1	105%	107%	99.1%	101%	107%	99.9%	122%	110%
CC(C)CCN(CCCNc1c2c(nc3ccccc13)CCCC2)CCC(C)C	98.8%	91.3%	89.3%	79.9%	69.9%	63.7%	69.7%	105%
Cc1cc(C)c2c(=O)[nH]c(SCC(=O)Nc3cccc(S(=O)(=O)N(C)C)c3)nc2n1	92.4%	103%	105%	105%	97.4%	97.1%	106%	112%
COc1cccc(-c2nc3sccn3c2-c2ccnc(NCCCNS(=O)(=O)c3ccccc3)n2)c1	0.88% (active)	47.2%	40.9%	75.1%	52%	38.6%	93.8%	43.5%
CC(C)C[C@H](NC(=O)[C@@H](Cc1ccccc1)n1ccc(Nc2ccccc2)cc1=O)B(O)O	-15.4% (active)	-10.5% (active)	-51.3% (active)	-10.4% (active)	21.1%	-37.9% (active)	-83.8% (active)	-55.1% (active)
